# Molecular target: GPR176
# Assay: pooled miR-30 sensor sort-seq; sequence = guide strand
# Conditions: shRNA
# Also: reference of the scale not given here.
row,Sequence,sensor-assay potency score (higher = more potent)
1,TTGAACACGGTTGTGCGGCAAG,-0.817
2,AAAAATTTGACGACCTTGCAGA,-0.383
3,TTGCTGTTTCGGGTCTCTGAGA,-1.55
4,TTTATTGTTTCTGCTCATCTTC,-0.299
5,TTGCTCCAGACTTCCGTGCAGG,-0.956

# Molecular target: GPR20
# Assay: as above
# Conditions: shRNA
row,Sequence,sensor-assay potency score (higher = more potent)
1,TAGACCACGAGGCTCGTGTGGT,-1.11
2,ATGGTGTAGATGACTGAGGGTG,-1.26
3,TGCATGTTGAGGAAGTAACCGA,-0.614
4,TAGCGGTCCACGCAGATGCAGG,-1.47
5,AAACACGCTGATGACCAGCAGG,-1.04
6,TAGTACACAGCGAAGCGCGTGG,0.127
7,TTGGAGCTCCTGTGCATGCTGA,-0.983
8,TTGATGGTGTAGATGACTGAGG,-1.03
9,TAGACGATGGGGTCCATGCAGC,-0.856
10,TAGATCGGTCACCACCAGGTTG,-0.8
11,TACCAGTAGATCGGTCACCACC,-1.53
12,TGGTGTAGATGACTGAGGGTGT,-0.513

# Molecular target: GPR35
# Assay: as above
# Conditions: shRNA
row,Sequence,sensor-assay potency score (higher = more potent)
1,TTTGTGGGCCTTAGCACTGGGA,-1.13
2,ATGTAGTAGTAGCAGATGGCGT,-1.53
3,TAGGCGTAGAAGCCCAGCTTGA,-1.67
4,TTGCTGGTTATGTACAGGGCGC,-1.43
5,TGTAGTAGTAGCAGATGGCGTC,0.146
6,TAGAAGCCCAGCTTGATCGCTG,0.371
7,ATGGAGTTGAAATTGTGCCGGG,-0.394
8,TAGCAGATGGCGTCCAGGCAGC,-1.38
9,TTGGCCATGTAGTAGTAGCAGA,-0.948
10,TTGGCATCTGAGAGCTTGCTGG,-1.04
11,TGGAGTTGAAATTGTGCCGGGT,0.0323
12,TTTTGTGGGCCTTAGCACTGGG,-0.0303

# Molecular target: GPR3
# Assay: as above
# Conditions: shRNA
row,Sequence,sensor-assay potency score (higher = more potent)
1,TATATGTGCATATATAATCTTT,-0.621
2,TAGAGCTGCAGCATGATGCCAA,-0.00504
3,TCTGAGTAGAACACTGACCACC,-0.825
4,TAGGGATCTGAACAGAACCTTG,-1.54
5,TTGTACAGAGAAAGGTAGCGGT,0.0257
6,TAGAACTCCAGAACCAGCTGGG,0.254
7,TAGACAGTGAAGGGCAACCAGC,-1.54
8,TGACTAATCTCTCTGACTCTTT,-0.512
9,TAAATAGACACTGTCTTTGTAT,0.00652
10,TTGGAAGAGGAACAGCAGCAGC,-1.16
11,TAGCTCAGAAATTCAAACGTAA,0.128
